Data reported in PubChem BioAssay (EPA / NIEHS).
Activity calls are given as the source filed them. How the source made its calls: active means hit-call score of the fitted dose curve at least 0.9, where 1 is the maximum; inactive means score below 0.9.

Legend:
Conditions in all cases: mRNA level, 48 h; actives raise or lower the signal
[1] = read-out: 3-Hydroxy-3-Methylglutaryl-CoA Synthase 2 (HMGCS2), HMGCS2 (gene 3158); experiment: LTEA_HepaRG_HMGCS2: Life Technologies and Expression Analysis (LTEA) Assay for 3-Hydroxy-3-Methylglutaryl-CoA Synthase 2 (HMGCS2) using HepaRG (AID 2283504)
In short: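 This steatosis marker was read as HMGCS2 mRNA change in HepaRG cells treated 48 h with up to 100 uM chemical. Normalisation used housekeeping genes; activity in either direction was fitted relative to 0.5% DMSO vehicle.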

HGF (gene 3082) = experiment: LTEA_HepaRG_HGF: Life Technologies and Expression Analysis (LTEA) Assay for Hepatocyte Growth Facto (HGF) using HepaRG (AID 2283505)
In short: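 Using HepaRG monolayers kept in 0.5% DMSO, chemicals were tested in duplicate over eight half-log concentrations from 100 uM for 48 h. Endpoint: HGF mRNA change relative to DMSO, normalized to ACTB/GAPDH/POLR2A.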

[2] = read-out: Insulin Like Growth Factor 1 (IGF1), IGF1 (gene 3479); experiment: LTEA_HepaRG_IGF1: Life Technologies and Expression Analysis (LTEA) Assay for Insulin Like Growth Factor 1 (IGF1) using HepaRG (AID 2283506)
In short: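 qRT-PCR readout of IGF1 mRNA, normalized to three housekeeping genes, after 48 h chemical exposure of HepaRG cells. Concentrations: 8-point half-log series, top 100 uM, 0.5% DMSO vehicle. Gain or loss fitted against DMSO baseline.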

[3] = read-out: Interleukin 6 (IL6), IL6 (gene 3569); experiment: LTEA_HepaRG_IL6: Life Technologies and Expression Analysis (LTEA) Assay for Interleukin 6 (IL6) using HepaRG (AID 2283509)
In short: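 qRT-PCR read-out of IL6 transcript, normalized to three housekeeping genes, after 48 h chemical exposure of HepaRG cells; 8-point half-log series, top 100 uM, 0.5% DMSO vehicle. Bidirectional curve fitting against DMSO baseline.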

[4] = read-out: Potassium channel subfamily K member 1 (KCNK1), KCNK1 (gene 3775); experiment: LTEA_HepaRG_KCNK1: Life Technologies and Expression Analysis (LTEA) Assay for Potassium channel subfamily K member 1 (KCNK1) using HepaRG (AID 2283511)
In short: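 HepaRG, 48 h exposure, 8-pt half-log series top 100 uM, 0.5% DMSO vehicle, duplicates. Readout: KCNK1 transcript by qRT-PCR (Fluidigm array), housekeeping-normalized; bidirectional curve fit relative to DMSO baseline.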

[5] = read-out: Keratin 19 (KRT19), KRT19 (gene 3880); experiment: LTEA_HepaRG_KRT19: Life Technologies and Expression Analysis (LTEA) Assay for Keratin 19 (KRT19) using HepaRG (AID 2283512)
In short: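 Readout is qRT-PCR of KRT19 mRNA, normalized to ACTB, GAPDH and POLR2A, from HepaRG cells treated 48 h with eight-point half-log dilutions topping at 100 uM. Activity in either direction is scored relative to 0.5% DMSO vehicle.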

[6] = read-out: JUN Transcription Factor, JUN (gene 3725); experiment: LTEA_HepaRG_JUN: Life Technologies and Expression Analysis (LTEA) Assay for JUN Transcription Factor using HepaRG (AID 2283513)
In short: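 HepaRG, 48 h exposure, 8-pt half-log series top 100 uM, 0.5% DMSO, duplicate. JUN mRNA by qRT-PCR (Fluidigm), housekeeping-normalized (ACTB/GAPDH/POLR2A); bidirectional curve fit vs DMSO baseline.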

[7] = read-out: Lipase C (LIPC), LIPC (gene 3990); experiment: LTEA_HepaRG_LIPC: Life Technologies and Expression Analysis (LTEA) Assay for Lipase C (LIPC) using HepaRG (AID 2283514)
In short: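 HepaRG, 48 h exposure, 8-pt half-log series from 100 uM in 0.5% DMSO, duplicates. Readout: LIPC mRNA by Fluidigm qRT-PCR, housekeeping-normalized (ACTB/GAPDH/POLR2A). Gain or loss fitted bidirectionally against DMSO baseline.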

[8] = read-out: Lipoprotein lipase (LPL), LPL (gene 4023); experiment: LTEA_HepaRG_LPL: Life Technologies and Expression Analysis (LTEA) Assay for Lipoprotein lipase (LPL) using HepaRG (AID 2283515)
In short: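 HepaRG, 48 h exposure, 8-pt half-log dilutions from 100 uM, 0.5% DMSO vehicle, duplicates; qRT-PCR (Fluidigm array) of LPL mRNA vs housekeeping genes; bidirectional curve fit relative to DMSO baseline.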

[9] = read-out: matrix metalloproteinase-10 (MMP10), MMP10 (gene 4319); experiment: LTEA_HepaRG_MMP10: Life Technologies and Expression Analysis (LTEA) Assay for matrix metalloproteinase-10 (MMP10) using HepaRG (AID 2283517)
In short: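 Transcript levels come from Fluidigm qRT-PCR normalized to three housekeeping genes, with curves fitted bidirectionally against 0.5% DMSO. Human HepaRG cells were dosed for 48 hours at concentrations up to 100 uM.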

MYC, MYC (gene 4609) = experiment: LTEA_HepaRG_MYC: Life Technologies and Expression Analysis (LTEA) Assay for MYC using HepaRG (AID 2283518)
In short: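 Expression changes were scored by TaqMan qRT-PCR with ACTB, GAPDH and POLR2A normalization. Cultures in serum-free induction medium received duplicate 8-point concentration series, highest 100 uM, for 48 h; DMSO (0.5%) served as baseline.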

[10] = read-out: Paternally Expressed 10 (PEG10), PEG10 (gene 23089); experiment: LTEA_HepaRG_PEG10: Life Technologies and Expression Analysis (LTEA) Assay for Paternally Expressed 10 (PEG10) using HepaRG (AID 2283520);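 on AC50: differentiated HepaRG human liver cells in serum-free induction medium with 0.5% DMSO; PEG10 transcript by qRT-PCR normalised to ACTB GAPDH and POLR2A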
In short: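 qRT-PCR read-out: PEG10 mRNA normalised to three housekeeping genes, fitted bidirectionally against 0.5% DMSO vehicle. HepaRG cells received test chemicals for 48 h in serum-free induction medium, 8 points, top 100 uM, half-log steps.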

[11] = read-out: Protein phosphatase 2A (PPP2R4), PTPA (gene 5524); experiment: LTEA_HepaRG_PPP2R4: Life Technologies and Expression Analysis (LTEA) Assay for Protein phosphatase 2A (PPP2R4) using HepaRG (AID 2283522)
In short: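 HepaRG, 48 h exposure, 8-pt half-log series from 100 uM, 0.5% DMSO vehicle, duplicates. Readout: PPP2R4 mRNA, Fluidigm qRT-PCR, housekeeping-normalized. Bidirectional curve fit vs DMSO baseline.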

[12] = read-out: Phosphatase and tensin (PTEN), PTEN (gene 5728); experiment: LTEA_HepaRG_PTEN: Life Technologies and Expression Analysis (LTEA) Assay for Phosphatase and tensin (PTEN) using HepaRG (AID 2283523)
In short: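 HepaRG, 48 h exposure, 8-pt half-log series from 100 uM top, 0.5% DMSO vehicle, duplicates. Readout: Fluidigm qRT-PCR of PTEN transcript; housekeeping normalization (ACTB, GAPDH, POLR2A). Gain or loss fitted relative to DMSO baseline.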

[13] = read-out: Intercellular Adhesion Molecule 1 (ICAM1), ICAM1 (gene 3383); experiment: LTEA_HepaRG_ICAM1: Life Technologies and Expression Analysis (LTEA) Assay for Intercellular Adhesion Molecule 1 (ICAM1) using HepaRG (AID 2283507)
In short: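 Using the human liver line HepaRG, compounds are tested in duplicate over 48 h at concentrations up to 100 uM. Expression is determined by TaqMan qRT-PCR, normalized to endogenous controls, and analysed relative to 0.5% DMSO vehicle.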

[14] = read-out: Insulin-like growth factor-binding protein 1 (IGFBP1), IGFBP1 (gene 3484); experiment: LTEA_HepaRG_IGFBP1: Life Technologies and Expression Analysis (LTEA) Assay for Insulin-like growth factor-binding protein 1 (IGFBP1) using HepaRG (AID 2283508)
In short: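 HepaRG, 48 h, 8 conc. (max 100 uM, half-log), duplicates, 0.5% DMSO. Readout: TaqMan qRT-PCR, ACTB/GAPDH/POLR2A normalisation. Fit: bidirectional vs DMSO.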

[15] = read-out: Interleukin 6 Receptor (IL6R), IL6R (gene 3570); experiment: LTEA_HepaRG_IL6R: Life Technologies and Expression Analysis (LTEA) Assay for Interleukin 6 Receptor (IL6R) using HepaRG (AID 2283510)
In short: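 HepaRG, 48 h exposure, 8-pt half-log series, top 100 uM, 0.5% DMSO vehicle, duplicates. Read-out: TaqMan qRT-PCR of IL6R transcript, housekeeping-gene normalized. Gain or loss fitted relative to DMSO baseline.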

[16] = read-out: matrix metalloproteinase-3 (MMP3), MMP3 (gene 4314); experiment: LTEA_HepaRG_MMP3: Life Technologies and Expression Analysis (LTEA) Assay for matrix metalloproteinase-3 (MMP3) using HepaRG (AID 2283519)
In short: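 qRT-PCR read-out of MMP3 mRNA (normalised to three housekeeping genes) in HepaRG liver cells after 48 h chemical exposure; 8-point half-log series, top 100 uM, 0.5% DMSO vehicle. Bidirectional curve fitting against DMSO baseline.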

[17] = read-out: MicroRNA 122 (MIR122), gene 406906; experiment: LTEA_HepaRG_MIR122: Life Technologies and Expression Analysis (LTEA) Assay for MicroRNA 122 (MIR122) using HepaRG (AID 2283516); further: the transcript read is the microRNA miR-122
In short: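 qRT-PCR read-out (TaqMan, Fluidigm array), normalized to three housekeeping genes; HepaRG cells dosed 48 h at 8 concentrations up to 100 uM in 0.5% DMSO, duplicate; gain or loss fitted against DMSO baseline.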

[18] = read-out: Nuclear factor NF-kappa-B p105 subunit (Homo sapiens) (UniProt P19838); experiment: LTEA_HepaRG_NFKB1: Life Technologies and Expression Analysis (LTEA) Assay for Nuclear Factor Kappa B Subunit 1 (NFKB1) using HepaRG (AID 2283521);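 further: differentiated human HepaRG liver cells in serum-free induction medium; TaqMan qRT-PCR transcript normalised to ACTB GAPDH and POLR2A housekeeping genes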
In short: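 Human HepaRG cells receive eight half-log concentrations, highest 100 uM, for 48 h. NFKB1 expression is then quantified by qRT-PCR and analysed for up- or down-regulation relative to 0.5% DMSO vehicle.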

Measured: AC50

Nuclear factor NF-kappa-B p105 subunit (Homo sapiens), sequence (P19838 whole entry, looked up): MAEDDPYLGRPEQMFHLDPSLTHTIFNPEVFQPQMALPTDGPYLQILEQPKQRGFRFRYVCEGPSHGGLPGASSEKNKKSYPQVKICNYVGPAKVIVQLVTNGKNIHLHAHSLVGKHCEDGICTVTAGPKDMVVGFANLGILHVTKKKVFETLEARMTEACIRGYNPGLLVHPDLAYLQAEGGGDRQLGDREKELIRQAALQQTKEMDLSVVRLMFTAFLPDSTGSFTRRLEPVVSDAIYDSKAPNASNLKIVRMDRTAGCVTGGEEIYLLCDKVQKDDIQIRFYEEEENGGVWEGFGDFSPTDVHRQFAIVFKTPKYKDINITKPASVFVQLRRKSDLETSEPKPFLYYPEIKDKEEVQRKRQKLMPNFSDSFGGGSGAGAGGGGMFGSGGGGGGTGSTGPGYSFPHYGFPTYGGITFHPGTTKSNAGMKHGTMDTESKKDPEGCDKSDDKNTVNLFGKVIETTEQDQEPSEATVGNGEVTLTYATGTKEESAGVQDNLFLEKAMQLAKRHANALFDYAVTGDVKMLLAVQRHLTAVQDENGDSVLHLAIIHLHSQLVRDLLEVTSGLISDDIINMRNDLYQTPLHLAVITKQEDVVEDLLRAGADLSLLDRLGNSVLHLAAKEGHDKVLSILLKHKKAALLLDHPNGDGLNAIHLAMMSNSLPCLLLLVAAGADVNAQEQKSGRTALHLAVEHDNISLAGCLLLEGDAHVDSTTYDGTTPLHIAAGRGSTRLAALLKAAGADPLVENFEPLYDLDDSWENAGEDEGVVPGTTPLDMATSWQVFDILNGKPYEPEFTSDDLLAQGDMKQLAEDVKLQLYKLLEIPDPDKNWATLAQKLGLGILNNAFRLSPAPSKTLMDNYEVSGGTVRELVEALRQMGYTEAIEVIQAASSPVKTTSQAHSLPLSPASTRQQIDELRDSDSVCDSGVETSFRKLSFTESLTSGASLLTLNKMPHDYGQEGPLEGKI

O=P(OC(CCl)CCl)(OC(CCl)CCl)OC(CCl)CCl
active: [1] 72.8 µM | [2] 50 µM | [3] 79.6 µM | [5] 50 µM | [7] 65.3 µM | [8] 91.3 µM | MYC, MYC (gene 4609) 82.9 µM | [10] 12.7 µM | [11] 85.3 µM
inactive: HGF (gene 3082) | [4] | [6] | [9] | [12]

Cc1ccc(N)cc1O
active: [8] 31.8 µM
not listed: HGF (gene 3082) | [10] | [17] | [18]
inactive: all other assays above

C1=CCCC=CCCC=CCC1
not listed: HGF (gene 3082) | [13] | [14] | [15]
inactive: all other assays above

CC(O)CN(CCN(CC(C)O)CC(C)O)CC(C)O (stereo not given)
active: [11] 12.5 µM
not listed: HGF (gene 3082) | [13] | [14] | [15] | [16]
inactive: all other assays above

NC(=O)NO
active: [2] 14.3 µM
not listed: HGF (gene 3082) | [13] | [14] | [15] | [16] | [17]
inactive: all other assays above

O=c1n(CC2CO2)c(=O)n(CC2CO2)c(=O)n1CC1CO1 (stereo not given)
active: [3] 50 µM | [7] 71.5 µM
not listed: HGF (gene 3082) | [10] | [13] | [15]
inactive: all other assays above

O=C(O)CC(O)C(=O)O (stereo not given)
not listed: HGF (gene 3082) | [10] | [13] | [14] | [17] | [18]
inactive: all other assays above
